A short description of experiment [1]: A CellTox Green Cytotoxicity Assay to monitor cytotoxicity in HepG2 cells - 0 hour (AID 1224882). Note: nearly all actives have a fitted effect of over 35% in size. In outline: (§1)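 Measurements at 0, 8, 16, 24, 32 and 40 h of treatment captured CellTox Green fluorescence in HepG2 cells that had been co-plated with reagent and preincubated 5 h at 37 C/5% CO2.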
The nature of experiment [2]: A CellTox Green Cytotoxicity Assay to monitor cytotoxicity in HepG2 cells - 32 hour (AID 1224883). Note: nearly all actives have a fitted effect of over 50% in size. In outline:
as §1

Experiment [3] in a line: qHTS RealTime-Glo MT Cell Viability Assay in HepG2 cells - 16 hour (AID 1224885). Note: nearly all actives have a fitted effect of over 50% in size. The procedure, abridged: (§2)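 Tox21 10K library screened in qHTS format on HepG2 cells carrying RealTime-Glo reagents. Compounds were added after a 5 h preincubation, and the luminescent signal from continuous culture was measured repeatedly during 40 h treatment.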
On the technique in general: Quantitative high-throughput screening tests each substance at several concentrations.

Experiment [4] in a line: qHTS RealTime-Glo MT Cell Viability Assay in HEK293 cells - 24 hour (AID 1224886). Note: top concentration of the series differs between compounds; nearly all actives have a fitted effect of over 50% in size. The procedure, abridged: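 Luminescence generated by NanoLuc from substrate produced by living HEK293 cells served as the viability signal. Each value reflects the reading at its stated time point during continuous 40 h compound exposure at 37 C.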
Experiment [5] can be described thus: qHTS RealTime-Glo MT Cell Viability Assay in HEK293 cells - 8 hour (AID 1224887). Note: top concentration of the series differs between compounds; nearly all actives have a fitted effect of over 50% in size. In outline:
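HEK293 + NanoLuc + prosubstrate, 600 cells/well; 5 h, 37 C/5% CO2; compound 23 nL in DMSO by pintool; 37 C; luminescence read at 0, 8, 16, 24, 32 and 40 h time points.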

Experiment [6] in a line: A CellTox Green Cytotoxicity Assay to monitor cytotoxicity in HEK293 cells - 16 hour (AID 1224888). Note: nearly all actives have a fitted effect of over 35% in size. In outline:
(§3)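 Tox21 screen in HEK293: membrane-impermeant cyanine dye fluoresces on binding dead-cell DNA; compound pinned 5 h post-seeding, plates held at 37 C, signal read repeatedly through 40 h.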

Experiment [7] can be described thus: qHTS RealTime-Glo MT Cell Viability Assay in HepG2 cells - 0 hour (AID 1224889). Note: nearly all actives have a fitted effect of over 50% in size. Note: potency is the fitted concentration of half-maximal effect. The procedure, abridged:
as §2

The nature of experiment [8]: A CellTox Green Cytotoxicity Assay to monitor cytotoxicity in HepG2 cells - 8 hour (AID 1224890). Note: nearly all actives have a fitted effect of over 45% in size. The procedure, abridged: as §1
A short description of experiment [9]: qHTS assay to identify small molecule antagonists of the estrogen receptor alpha (ER-alpha) signaling pathway using the BG1 cell line in the presence of 0.1 nM 17-beta-estradiol - cell viability counter screen (AID 1259241). Note: nearly all actives have a fitted effect of over 40% in size. The procedure, abridged:
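VM7Luc4E2, 4,000 cells/well, phenol red-free medium + 10% charcoal-stripped FBS; 24 hr plating; cpd + 0.1 nM E2 final, 22 hr 37C/5% CO2; CellTiter-Fluor 30 min, fluorescence.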

Experiment [10] is described as follows: qHTS assay to identify small molecule antagonists of the androgen receptor (AR) signaling pathway using the MDA cell line in the presence of 0.5 nM R1881 - cell viability counter screen (AID 1259242). Note: nearly all actives have a fitted effect of over 45% in size. In outline:
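Concentration-response screen of compounds for toxicity in MDA-kb2 reporter cells: 16 hr at 37C with 0.5 nM R1881, endpoint live-cell protease fluorescence measured in the reporter wells.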

Experiment [11] can be described thus: qHTS assay to identify small molecule phospholipidosis (PLD) inducers (AID 1259344; active = well fitted curve in the direction sought with a large enough effect; an effect the other way counts as inactive or inconclusive). The procedure, abridged: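 Read-out is LipidTOX Red fluorescence (ex 595/em 615) imaged in HepG2 cells after 24 h compound exposure at 37 C, with Hoechst nuclear counterstain (ex 352/em 461) allowing per-cell normalisation.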
The nature of experiment [12]: qHTS assay to identify small molecule HDAC inhibitors (AID 1259364).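 Note: wild-type HCT-116 cells with endogenous class I/II HDAC activity; top concentration of the series differs between compounds; nearly all actives have a fitted effect of over 45% in size.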 In outline:
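Screening used wild-type human colon HCT-116 cells incubated overnight, dosed with compounds for 2 hours, and assayed with a homogeneous luminogenic HDAC I/II reagent for 30 minutes at room temperature.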

Experiment [13] can be described thus: qHTS assay to identify small molecule HDAC inhibitors - cell viability counter screen (AID 1259365). In outline:
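Luminescence from CellTiter-Glo, developed 30min at room temperature, reports viability of wild-type HCT-116 cells treated 2hr with compounds at 37 C and 5% CO2 after overnight plating.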

A short description of experiment [14]: qHTS assay to identify small molecule agonists of the sonic hedgehog signaling (Shh) pathway - cell viability counter screen (AID 1259366). Note: nearly all actives have a fitted effect of over 50% in size. The procedure, abridged:
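Cytotoxicity counter screen run in the same wells as the Shh reporter assay. NIH/3T3 cells carrying a Gli1 response element–driven luciferase were treated with DMSO-dissolved compounds for 24hr, and live-cell protease activity was measured with CellTiter-Fluor.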

A short description of experiment [15]: qHTS assay to identify small molecule antagonists of the sonic hedgehog signaling (Shh) pathway - cell viability counter screen (AID 1259367). Note: nearly all actives have a fitted effect of over 55% in size. In outline: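 Fluorescence read-out (CellTiter-Fluor, 1 hr at 37C) taken after 23 hr compound treatment of 3T3 Gli1-Luc cells stimulated with conditioned medium. Cells were seeded at 2,000 per well and pre-incubated 4 hr.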

The nature of experiment [16]: qHTS assay to identify small molecule agonists of the sonic hedgehog signaling (Shh) pathway (AID 1259368; calls by dose curve;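 note: NIH/3T3-derived 3T3Gli1-Luc cells carrying a stable Gli1-driven firefly luciferase reporter; series mostly up to about 92 µM; nearly all actives have a fitted effect of over 15% in size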). In outline: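 Hedgehog pathway agonism scored by increased firefly luciferase luminescence in 3T3Gli1-Luc cells treated 24 hr at 37 C; detection used a 30 min room-temperature reagent incubation.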
Experiment [17] can be described thus: qHTS assay to identify small molecule antagonists of the sonic hedgehog signaling (Shh) pathway (AID 1259369; calls by dose curve; note: nearly all actives have a fitted effect of over 45% in size). The procedure, abridged: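 NIH/3T3 stable Gli1-Luc clone, 2,000 cells/well, 4hr settle; cpd + conditioned medium 24hr; Luc reagent 30min RT; luminescence.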
The nature of experiment [18]: A CellTox Green Cytotoxicity Assay to monitor cytotoxicity in HEK293 cells - 8 hour (AID 1224884). Note: nearly all actives have a fitted effect of over 35% in size. In outline:
as §3

Experiment [19] concerns the target Estrogen receptor (Homo sapiens) (UniProt P03372). The experiment can be described thus: qHTS assay to identify small molecule antagonists of the estrogen receptor alpha (ER-alpha) signaling pathway using the BG1 cell line in the presence of 0.1 nM 17-beta-estradiol (AID 1259244). Note: nearly all actives have a fitted effect of over 50% in size. In outline:
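Compounds were tested against 0.1 nM (final) 17beta-estradiol in VM7Luc4E2 cells, which express full-length ER-alpha and an ERE-luciferase reporter; luminescence was recorded following 22 h exposure.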

For experiment [20], the target named is Androgen receptor (Homo sapiens) (UniProt P10275). The experiment can be described thus: qHTS assay to identify small molecule antagonists of the androgen receptor (AR) signaling pathway using the MDA cell line in the presence of 0.5 nM R1881 (AID 1259243). In outline:
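With R1881 held at 0.5 nM (final), compound effects on MMTV-luciferase expression in MDA-kb2 cells were scored by luminescence after a 16 hr, 37C incubation.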

Each structure is given as a SMILES string. Unmarked numbers belong to inactive results. Records with an inconclusive call do not appear. Calls of active or inactive are those of the source. Unless noted, calls come from the whole dose curve; as a rule, active = well fitted curve in the direction sought with a large enough effect in the repeat runs; inconclusive = weak or mixed curves; inactive = no such curve, though single readings can be large; an effect the other way counts as inactive or inconclusive.

Chain of Estrogen receptor (Homo sapiens) (P03372 whole entry, looked up): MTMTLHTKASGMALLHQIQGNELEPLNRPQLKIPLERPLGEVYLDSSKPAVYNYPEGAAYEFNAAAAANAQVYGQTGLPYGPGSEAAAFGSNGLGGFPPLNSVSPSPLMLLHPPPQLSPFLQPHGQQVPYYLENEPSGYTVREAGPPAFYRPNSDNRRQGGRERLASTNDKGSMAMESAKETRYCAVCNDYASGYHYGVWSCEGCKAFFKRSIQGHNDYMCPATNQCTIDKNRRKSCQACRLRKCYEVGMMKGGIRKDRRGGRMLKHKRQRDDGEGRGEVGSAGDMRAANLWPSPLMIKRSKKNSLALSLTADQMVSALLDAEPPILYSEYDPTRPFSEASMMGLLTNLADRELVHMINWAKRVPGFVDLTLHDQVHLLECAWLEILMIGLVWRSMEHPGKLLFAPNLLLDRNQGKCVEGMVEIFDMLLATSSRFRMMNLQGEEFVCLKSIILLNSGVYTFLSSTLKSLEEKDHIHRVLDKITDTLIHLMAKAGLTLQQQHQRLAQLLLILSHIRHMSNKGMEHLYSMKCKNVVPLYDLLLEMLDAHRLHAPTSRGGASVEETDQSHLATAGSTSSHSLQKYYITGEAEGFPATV
Chain of Androgen receptor (Homo sapiens) (P10275 whole entry, looked up): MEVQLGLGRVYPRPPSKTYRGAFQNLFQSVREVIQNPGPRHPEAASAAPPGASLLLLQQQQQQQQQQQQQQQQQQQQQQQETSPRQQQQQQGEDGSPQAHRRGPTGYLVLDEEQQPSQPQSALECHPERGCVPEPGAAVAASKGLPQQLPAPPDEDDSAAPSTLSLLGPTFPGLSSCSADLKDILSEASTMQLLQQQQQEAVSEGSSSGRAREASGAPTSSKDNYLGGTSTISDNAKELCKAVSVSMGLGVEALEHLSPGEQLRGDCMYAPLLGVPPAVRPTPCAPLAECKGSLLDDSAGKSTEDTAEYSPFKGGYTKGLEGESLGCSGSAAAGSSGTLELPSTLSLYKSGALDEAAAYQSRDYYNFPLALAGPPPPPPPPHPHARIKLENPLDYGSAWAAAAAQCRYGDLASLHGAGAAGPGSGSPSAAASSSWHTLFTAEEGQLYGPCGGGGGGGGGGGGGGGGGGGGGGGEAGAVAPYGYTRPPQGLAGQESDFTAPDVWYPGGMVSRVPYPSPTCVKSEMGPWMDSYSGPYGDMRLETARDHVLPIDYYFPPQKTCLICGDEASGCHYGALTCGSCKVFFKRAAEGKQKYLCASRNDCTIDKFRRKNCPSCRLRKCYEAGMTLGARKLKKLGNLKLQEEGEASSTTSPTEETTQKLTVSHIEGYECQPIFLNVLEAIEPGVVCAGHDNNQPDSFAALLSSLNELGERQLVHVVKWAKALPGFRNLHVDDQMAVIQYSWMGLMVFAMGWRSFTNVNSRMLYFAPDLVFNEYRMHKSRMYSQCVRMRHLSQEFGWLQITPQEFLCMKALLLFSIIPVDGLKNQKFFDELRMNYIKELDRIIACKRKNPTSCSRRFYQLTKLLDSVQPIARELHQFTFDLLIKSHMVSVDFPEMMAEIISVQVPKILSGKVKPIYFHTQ

As to `O=C(O)CNC(=O)c1ccccc1`, the Potency entry in experiment [1], in [2], in [4], in [5], in [7] and in experiment [12] was “inactive” in each case. Further, the Potency entry in experiment [14], in [15] and in experiment [17] was “inactive” each time. Moreover, the compound was classed as inactive in experiment [3], in [6], in experiment [8], in experiment [9], in [10] and in [11]. In addition, the call in experiment [13] and in experiment [16] was inactive.
For `COC(=O)C1=C(C)NC(C)=C(C(=O)OC(C)C)C1c1cccc2nonc12` (stereo unspecified), the Potency entry in experiment [1], in experiment [2] and in experiment [12] was “inactive” each time. Moreover, the result in [18], in experiment [6], in experiment [8], in [9], in experiment [10] and in [11] was inactive. Moreover, the compound was classed as inactive in [13] and in experiment [16]. Further, in experiment [7], the Potency is 1.07 µM (active).
Regarding `CC[C@H]1OC(=O)[C@H](C)[C@@H](O[C@H]2C[C@@](C)(OC)[C@@H](O)[C@H](C)O2)[C@H](C)[C@@H](O[C@@H]2O[C@H](C)C[C@H](N(C)C)[C@H]2O)[C@](C)(OC)C[C@@H](C)C(=O)[C@H](C)[C@@H](O)[C@]1(C)O`, the Potency entry in experiment [1], in experiment [2], in experiment [4], in experiment [5], in [7] and in experiment [12] was “inactive” in each case. For the same compound, the result in experiment [18], in [6], in experiment [8], in [9], in experiment [10] and in [19] was inactive. The call in [11], in [13] and in experiment [16] was inactive.
For the compound `COC(=O)Nc1ccc(Cl)c(Cl)c1`, the Potency entry in experiment [1], in experiment [2], in experiment [7], in experiment [12], in experiment [14] and in experiment [15] was “inactive” each time. The call in [18], in experiment [3], in experiment [6], in experiment [8], in [9] and in experiment [10] was inactive. Further, the compound was classed as inactive in experiment [13] and in experiment [16]. Moreover, the Potency in [20] was 6.82 µM (active).
In the case of `Cc1ccc(C(=O)c2ccccc2)cc1`, the Potency entry in experiment [1], in experiment [2], in experiment [4], in [5], in [7] and in experiment [14] was “inactive” throughout. Moreover, the Potency result in [15] and in [17] was “inactive” each time. For the same compound, the compound was called inactive in experiment [18], in experiment [6], in [8], in [9], in [10] and in experiment [19]. The outcome in experiment [13] and in experiment [16] was inactive.
In the case of `c1ccc2sc(SN3CCOCC3)nc2c1`, the Potency result in experiment [1], in experiment [2], in [4], in experiment [5], in [7] and in [14] was “inactive” each time. Also, the Potency result in experiment [15] and in experiment [17] was “inactive” each time. Also, the outcome in experiment [18], in experiment [6], in experiment [8], in experiment [9], in experiment [10] and in experiment [11] was inactive. For the same compound, the outcome in experiment [13] and in experiment [16] was inactive.
On to `NCCCC[C@H](N[C@@H](CCc1ccccc1)C(=O)O)C(=O)N1CCC[C@H]1C(=O)O`, for which the Potency entry in experiment [1], in experiment [2], in experiment [4], in experiment [5], in experiment [7] and in experiment [12] was “inactive” throughout. For the same compound, the Potency entry in experiment [14], in experiment [15] and in [17] was “inactive” throughout. Besides, the outcome in experiment [18], in [6], in experiment [8], in experiment [9], in [10] and in experiment [11] was inactive. The call in experiment [13] and in [16] was inactive.
As to `COc1cc(C(=O)OC(COCCC(C)C)CN2CCOCC2)cc(OC)c1OC` (stereo unspecified), the Potency result in experiment [1], in [2], in experiment [4], in [5], in experiment [7] and in experiment [12] was “inactive” each time. For the same compound, the Potency entry in [14], in experiment [15] and in [17] was “inactive” in each case. Also, the compound was called inactive in [18], in experiment [6], in experiment [8], in experiment [9], in experiment [10] and in experiment [19]. The result in [11], in experiment [13] and in experiment [16] was inactive.

For the origin of these results see PubChem BioAssay (Tox21).
